Bioassay records deposited in PubChem by National Center for Advancing Translational Sciences (NCATS).
This is a sample that favours compounds with a hit; in the whole collection about 9.2% have one here.
SMN2 splice enh: enhancers of SMN2 splice variant expression. HEK293 SMN2-luciferase splicing reporter, luminescence, 30-36 h. Potency, µM (series often up to 46.1 µM), for the others: at the top dose activity change, positive = activation, hits mostly activators. 2.8% of 210,000 active; further: % of control where 0% means no effect; nearly all actives have a fitted effect of over 55% in size
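qHTS luciferase splicing reporter: luminescence rises when SMN2 exon 7 is included in transfected HEK293 cells. Compound exposure lasted 30-36 h at 37C, with 4.5 mM final sodium butyrate as control, followed by a ONE-Glo read.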
ELG1 repair inh: ELG1-dependent DNA repair inhibition; 2.3% of 330,000 active; Potency, µM (doses to about 46.1 µM), for the others: at the top dose activity change, negative = inhibition, most hits filed as inhibitors; AID 504467; HEK293T ELG1-luciferase reporter, luminescence, 16 h; DNA damage induced by 5-fluorouridine; further: on the % scale 0 is the no-effect control and ±100 the full control effect; nearly all actives have a fitted effect of over 55% in size
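Cells (2,000 per well) received 5-fluorouridine plus test compound or DMSO and were incubated 16 hr at 37 °C, 5% CO2. Luciferase activity was read by luminescence 30 min after ONE-Glo addition; signal suppression marked inhibition of damage-induced ELG1 function.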
NPC1 prom act: NPC1 promoter activation | AID 485313 | Potency, µM (doses to about 9.22 µM), for the others: top-dose activation, most hits filed as activators | 2.4% of 320,000 active | Huh7 NPC1 promoter luciferase reporter, 24 h; further: % of control where 0% means no effect; nearly all actives have a fitted effect of over 60% in size
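Huh7 reporter cells (NPC1 promoter driving luciferase) are dosed with compound for 24 h at 37 °C, 5% CO2; luciferase detection reagent is then added and luminescence measured after 10 min at ambient temperature.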
Rab9 prom act: activators of Rab9 promoter | Huh7 Rab9 promoter-luciferase reporter, luminescence, 24 h | Potency, µM (highest dose often 9.22 µM), inactives show at the top dose activation, negative = inhibition, most hits filed as activators | 2.8% of 320,000 active | AID 485297; further: % of control where 0% means no effect; nearly all actives have a fitted effect of over 60% in size
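Huh7 cells stably carrying Rab9 promoter–luciferase reporter, plated 1500 cells/well, compound added after 2 h and incubated 24 h at 37 °C; luciferase luminescence then read after 10 min with detection reagent.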
FLuc modulator: inhibits or activates purified firefly luciferase, miR-21 counter-screen | P08659 | purified FLuc, Km substrates, luminescence inhibition | Potency, µM (highest dose often 57.5 µM), without a hit: top-dose activity change, negative = inhibition, actives largely listed as inhibitors | 6.9% of 360,000 active;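 further: plate controls were vehicle for no effect and reference inhibitor for full effect; nearly all actives have a fitted effect of over 55% in size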
Target sequence (P08659 whole entry, looked up): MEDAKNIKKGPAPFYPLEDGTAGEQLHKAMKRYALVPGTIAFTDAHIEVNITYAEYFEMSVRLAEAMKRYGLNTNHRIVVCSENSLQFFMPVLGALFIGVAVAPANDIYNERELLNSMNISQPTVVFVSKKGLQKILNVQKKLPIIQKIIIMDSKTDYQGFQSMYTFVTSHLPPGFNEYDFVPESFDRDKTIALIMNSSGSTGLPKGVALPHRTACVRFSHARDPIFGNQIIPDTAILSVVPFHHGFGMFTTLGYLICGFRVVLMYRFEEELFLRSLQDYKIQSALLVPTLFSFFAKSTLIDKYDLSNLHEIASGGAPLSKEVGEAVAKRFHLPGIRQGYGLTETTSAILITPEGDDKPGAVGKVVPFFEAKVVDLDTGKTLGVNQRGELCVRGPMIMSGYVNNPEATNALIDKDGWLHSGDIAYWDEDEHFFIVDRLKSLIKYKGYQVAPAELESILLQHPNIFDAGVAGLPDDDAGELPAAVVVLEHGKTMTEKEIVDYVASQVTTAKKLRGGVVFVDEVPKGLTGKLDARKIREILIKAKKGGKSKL
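Purified P. pyralis luciferase (10nM final) with 10uM D-luciferin and 10uM ATP (Km levels) in 50mM Tris acetate pH 7.5, 10mM Mg acetate, 0.01% Tween-20, 0.05% BSA; qHTS 6-point titration, ~60 µM downward; luminescence read.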
ELG1 genotoxic: induces genotoxicity in HEK293T cells with luciferase-tagged ELG1. HEK293T ELG1-luciferase reporter, luminescence, 16 h. Potency, µM (doses to about 46 µM), for inactives: at the top dose activity change, positive = activation, actives largely listed as activators. 1.3% of 330,000 active. AID 504466; further: % of control where 0% means no effect; nearly all actives have a fitted effect of over 60% in size
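Cells (2,000/well) expressing the ELG1-luciferase fusion are dosed by pin tool and kept 16 hr at 37 °C, 5% CO2. Signal comes from ONE-Glo luciferase reagent after 30 min at room temperature.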
* marks the source's active call; other numbers are inactive results; u = inconclusive; x = no result given. The call rests on the fitted dose curve; in most records, active means well fitted curve in the direction sought with a large enough effect; inconclusive means small, poorly fitted or top-dose-only effect, or another doubt; inactive means no such curve, though single readings can be large; an effect the other way counts as inactive or inconclusive. Potency means the concentration at half of the fitted maximal effect.

SMILES | SMN2 splice enh | ELG1 repair inh | NPC1 prom act | Rab9 prom act | FLuc modulator | ELG1 genotoxic
Cn1c(=O)c(/C=C/c2ccccc2)nc2ccccc21 | 11.2µM* | u | u | 3.55µM* | 2.69µM* | u
CCCCCC/C(C)=C1/SC(=S)NC1=O | -11.6% | -1.6% | -3.0% | -2.0% | -6.2% | -7.8%
O=C1N(Cc2cccc(Cl)c2)C[C@@H]2C[C@@H](c3ccc4nonc4c3)N3CCC[C@@]123 | x | u | -6.5% | -6.3% | -1.9% | -17.8%
CSCCC(=O)N1CCCC(CNC(=O)c2ccc(-c3ccccc3)cc2)C1 (configuration not stated) | -14.1% | u | -1.9% | 0.2% | 12µM* | -2.2%
CC(=O)Nc1ccc(S(=O)(=O)N2CCC(N3CCCC3)CC2)cc1 | x | -0.8% | -4.0% | -8.7% | -1.3% | 6.1%
Cc1ccc2nc(-c3ccc(Cl)s3)c(Nc3ccc4c(c3)OCCO4)n2c1 | 13.8% | x | x | x | u | x
CCn1nnc(-c2ccccc2NC(=O)c2cc(OC)cc(OC)c2)n1 | -13.8% | u | -4.5% | 9.1% | -0.2% | -32.8%
O=C(CC1CC2CCC1C2)Nc1nc(-c2ccccn2)cs1 (configuration not stated) | 16.9% | 20.6µM* | 28.1% | 3.98µM* | 23.9µM* | -4.7%
N#Cc1ccsc1NC(=O)COC(=O)c1ccc2ccccc2c1 | u | u | u | 0.447µM* | 10.7µM* | u
C=CCN(CC=C)CCOc1ccc(C)cc1[N+](=O)[O-] | 6.1% | u | 14.9% | 15.7% | 23.9µM* | 6.0%
CN(CC(=O)Nc1cccc(F)c1)C(=O)CNC(=O)Cc1cccc2ccccc12 | x | 18.6% | -5.7% | 1.0% | 2.0% | 1.2%
COc1ccc(C(CC(=O)O)N2Cc3ccccc3C2=O)cc1OC (configuration not stated) | x | -1.8% | -2.7% | -0.7% | -0.3% | -0.9%
Cc1cccc(NC(=O)c2c(C)nn(-c3ccccc3)c2Cl)c1 | 18.8% | u | u | u | 13.5µM* | 10.6%
Cc1cc(C)c2c(c1)C(=O)/C(=C/c1ccc(C(=O)O)cc1)CC2 | x | u | 18.9% | 19.8% | 19µM* | 13.9%
C/C=C\C=C/C(=O)Nc1cccc(C2=NOC3(C2)C[C@@H](C(N)=O)N(C(=O)c2ccc(Cl)cc2)C3)c1 (some centres not stated) | x | 13.8% | 2.6% | 9.1% | 15.1µM* | 3.3%
CC(=O)Nc1ccc(Nc2nc(C)c([N+](=O)[O-])c(N(C)c3ccccc3)n2)cc1 | x | 20.6µM* | -1.4% | -19.4% | -14.8% | -12.6%
CC1CCCN(c2ncnc3c2cnn3-c2ccc(Cl)cc2)C1 (configuration not stated) | x | u | -38.2% | -29.4% | 0.0953µM* | 0.5%
CC(C)CC(=O)Nc1nnc(-c2ccco2)s1 | 26.0% | u | u | 2.51µM* | u | 16.4µM*
CN(c1ccccc1C(=O)Nc1ccc(F)c(Cl)c1)S(C)(=O)=O | -11.2% | 0.9% | -1.3% | -14.6% | 4.3% | -2.3%
CC(=O)Nc1ccc(NC(=O)C2CCC(N3C(=O)C4C5C=CC(C6CC56)C4C3=O)CC2)cc1 (configuration not stated) | x | 9.8% | -1.5% | -1.7% | -1.1% | 3.4%
O=C(O)c1ccc(/C=C2\COc3ccccc3C2=O)cc1 | x | u | -2.9% | -7.7% | 19µM* | -4.6%
C/C(=N\N1C(=O)CSC1=S)c1ccc(Br)cc1 | 11.7% | -2.6% | -2.2% | -1.5% | -9.2% | -2.8%
Cn1ccnc1SCC(=O)c1cccc(C(F)(F)F)c1 | x | u | 2.82µM* | 3.98µM* | 16.9µM* | u
O=C(CSc1nc2ccccc2o1)Nc1ccccc1 | 23.2% | 19.1% | 2.7% | -1.2% | u | 20.6µM*
Cc1ccc(CNC(=O)Nc2ccc(Cl)cc2)cc1 | x | u | u | 3.98µM* | -8.2% | u
O=C(Nc1ccccc1)Nc1nnc(-c2ccccc2)s1 | x | u | u | u | -5.3% | 12.7%
COc1ccc(N2CCN(C(=O)Cc3csc(NC(=O)Nc4ccccc4OC)n3)CC2)cc1 | x | 16.4µM* | -6.5% | -8.1% | u | -12.4%
CCCNC(=O)c1ccccc1NC(=O)c1ccc2c(c1)NC(=O)C(C)S2 (configuration not stated) | x | u | -26.8% | -2.8% | -17.6% | -10.4%
